Screening results from PubChem BioAssay.
An excerpt weighted towards active compounds, which were near 2% of everything screened.
TLR4 MyD88 comp = TLR4-MyD88 interaction inhibition in cells; HeLa CL3-4 TLR4/MyD88 BLA complementation, FRET ratio; inhibition, % at 8.4 µM; O00206+Q99836; 200,000 compounds, 0.18% hits; in the data active = inhibition above about 25%
ABHD5-PLIN5 inh = ABHD5-PLIN5 protein interaction inhibition; Split G. princeps luciferase complementation, luminescence, 4 h; inhibition, % at 4 µM; 360,000 compounds, 0.78% hits; AID 602281;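 active = inhibition above the mean inhibition across every tested compound plus 3 SD, cut at about 22% in these data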
TLR9-MyD88 inh = TLR9-MyD88 interaction inhibition; 340,000 compounds, 0.21% hits; inhibition, % at 4.98 µM; CHO BLA complementation TLR9-MyD88, CCF4 FRET ratio; AID 504734; Q9NR96+Q99836;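 active = inhibition above the mean over all tested compounds plus 3 SD, cut at about 21% in these data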
Beta2AR agonist = human beta-2 adrenergic receptor agonism by FAP; Am2.2-beta2AR cells, FAP receptor internalization, flow cytometry; 340,000 compounds, 0.43% hits; P07550; response, % (test concentration not listed);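 active = response above a set limit, near 3 SD of response in nonfluorescent compounds, cut at about 42% in these data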
NOD2-RIPK2 inh = inhibitors of human NOD2-RIPK2 interaction; O43353; inhibition, % at 4.98 µM; 360,000 compounds, 0.38% hits; CHO BLA complementation NOD2-RIPK2, CCF4 ratio; AID 624267; in the data active = inhibition above about 21%
Target sequence (O43353 whole entry, looked up): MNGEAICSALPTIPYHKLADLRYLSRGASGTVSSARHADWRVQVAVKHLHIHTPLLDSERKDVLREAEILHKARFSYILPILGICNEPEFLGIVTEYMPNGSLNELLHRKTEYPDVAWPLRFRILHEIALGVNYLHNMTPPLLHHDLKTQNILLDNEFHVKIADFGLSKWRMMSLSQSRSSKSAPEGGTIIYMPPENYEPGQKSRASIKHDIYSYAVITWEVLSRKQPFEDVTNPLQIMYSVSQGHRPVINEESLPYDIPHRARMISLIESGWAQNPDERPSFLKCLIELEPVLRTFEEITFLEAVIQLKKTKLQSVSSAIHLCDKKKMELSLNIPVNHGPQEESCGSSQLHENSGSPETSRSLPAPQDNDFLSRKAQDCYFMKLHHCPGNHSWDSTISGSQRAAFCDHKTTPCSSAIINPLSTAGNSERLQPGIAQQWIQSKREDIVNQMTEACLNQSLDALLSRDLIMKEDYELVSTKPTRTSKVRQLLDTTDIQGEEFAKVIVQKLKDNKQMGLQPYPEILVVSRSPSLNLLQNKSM
Exocytosis inh = lytic granule exocytosis inhibition. inhibition, % at 10 µM. 360,000 compounds, 0.66% hits. TALL-104 LAMP-1 surface exposure, flow cytometry; cells stimulated with thapsigargin and PMA;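 active = inhibition above about 55%, limit read from the data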
Beta2AR ag CP1 = activates human beta-2 adrenergic receptor | Am2.2-beta2AR cells, FAP surface receptor, flow cytometry; stronger effect = lower value | shares compounds with Beta2AR agonist | 1,100 compounds, 25% hits | percent response (surface receptor), % at 10 µM;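 active = surface receptor percent response at or below 58%, roughly 3 SD from nonfluorescent compounds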
B2AR FAP counter = counter-screen for beta-2AR agonists: fluorescence in Am2.2 cells; FAP fluorogen flow cytometry, fluorescence counterscreen; stronger effect = lower value; calls only at 10 µM; 1,100 tested, under 10 active; shares compounds with Beta2AR agonist;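 active = percent response below a set limit in fluorescence channel 1 and below 50% in channel 8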
Of the large screens only hits and unclear results are named; the others gave an inactive call (follow-up assays come after a bar, where shown).

Fc1ccc(Nc2nc(-c3ccncc3)nc3ccccc23)cc1F	Beta2AR agonist 50 | Beta2AR ag CP1 inactive | B2AR FAP counter inactive
CCOc1cc(-c2c(C)c(CC)nc(N)c2C#N)ccc1O	Beta2AR agonist 69 | Beta2AR ag CP1 inactive | B2AR FAP counter inactive
COc1ccc(Cl)cc1N(CC(=O)NCc1ccccn1)S(=O)(=O)c1ccc(C)cc1	none (no result: TLR4 MyD88 comp, Beta2AR agonist)
c1ccc(OCCCCn2cnc3ccccc32)cc1	Beta2AR agonist 45 | Beta2AR ag CP1 inactive | B2AR FAP counter inactive
CCOC(=O)C1(C)CCN1C(=O)c1ccc(C)cc1 (configuration not stated)	none (no result: TLR4 MyD88 comp, TLR9-MyD88 inh, Beta2AR agonist)
Cc1ccccc1/[N+]([O-])=C/c1cccs1	none
Cc1ccc(S(=O)(=O)CCC(=O)OCC(=O)c2cc(C)ccc2C)cc1	none (no result: TLR4 MyD88 comp)
Cc1ccc(OCc2cc(C(=O)N(C)Cc3cnn(-c4ccccc4C)c3)no2)cn1	Beta2AR agonist 100 (no result: TLR4 MyD88 comp) | Beta2AR ag CP1 19 | B2AR FAP counter inactive
N#Cc1sc2nc(C3CC3)cc(-c3ccccc3)c2c1N	none
CC(C)(C)NC(=O)C(c1ccc(-c2ccccc2)cc1)n1c(=O)c(-c2ccccc2)nc2ccccc21 (configuration not stated)	none (no result: TLR4 MyD88 comp, TLR9-MyD88 inh, Beta2AR agonist)
Cc1cccc2sc(NC(=O)CN(C)S(=O)(=O)c3ccc(Br)s3)nc12	Beta2AR agonist 51.2 | Beta2AR ag CP1 inactive | B2AR FAP counter inactive
Cc1ccccc1OCc1nc(-c2ccc(NC(=O)c3ccc4c(c3)OCO4)cc2)no1	none | Beta2AR ag CP1 inactive | B2AR FAP counter inactive
COc1cc(CC(=O)N2c3ccccc3N=C(c3ccccc3)C2C(=O)NCc2ccccc2)cc(OC)c1 (configuration not stated)	none (no result: TLR4 MyD88 comp, TLR9-MyD88 inh, Beta2AR agonist)
CC(=O)c1cccc(NC(=O)COC(=O)c2ccc(S(C)(=O)=O)c([N+](=O)[O-])c2)c1	Beta2AR agonist 68 | Beta2AR ag CP1 inactive | B2AR FAP counter inactive
CC(C)C[C@@H]1COc2cc(N3CCSCC3)ccc2S(=O)(=O)N1	none (no result: TLR4 MyD88 comp, TLR9-MyD88 inh, Beta2AR agonist)
CC(C)(NC(=O)NC(CO)c1ccccc1)c1cccc(C(C)(C)NC(=O)NC(CO)c2ccccc2)c1 (configuration not stated)	none (no result: TLR4 MyD88 comp) | Beta2AR ag CP1 inactive | B2AR FAP counter inactive
O=C1c2ccccc2C(c2nnnn2-c2ccc3c(c2)OCCO3)N1CCc1ccccc1F (configuration not stated)	none (no result: TLR4 MyD88 comp, TLR9-MyD88 inh, Beta2AR agonist)
NC(=O)CC(NC(=O)Cc1ccc(Br)cc1)c1ccc(N2CCN(c3ccccn3)CC2)c([N+](=O)[O-])c1 (configuration not stated)	Beta2AR agonist 63 (no result: TLR4 MyD88 comp) | Beta2AR ag CP1 inactive | B2AR FAP counter inactive
CCn1c2ccccc2c2cc(NC(=O)c3coc(=O)c(Br)c3)ccc21	none (no result: TLR4 MyD88 comp, TLR9-MyD88 inh, Beta2AR agonist)
CNC(=O)c1sc(N2N=C3/C(=C\c4ccccc4)CCCC3C2c2ccccc2)nc1C (configuration not stated)	none (no result: TLR4 MyD88 comp)
CCn1c2ccccc2c2cc(CNCc3ccc(OC)cc3OC)ccc21	Beta2AR agonist 51 | Beta2AR ag CP1 inactive | B2AR FAP counter inactive
O=C(NC1(Cc2ccc(O)cc2)CCCCC1)c1ccccc1	Beta2AR agonist 42.9 (no result: TLR4 MyD88 comp) | Beta2AR ag CP1 41.0 | B2AR FAP counter inactive
COc1ccc(/C=C/C(=O)c2cc(Br)ccc2O)cc1OC	none
O=c1oc2ccccc2cc1-c1csc(Cc2nc(-c3ccc(Cl)cc3)cs2)n1	none
CC(=O)Nc1cc(S(=O)(=O)Nc2ccccc2)c(C)cc1C	Beta2AR agonist 46.8 | Beta2AR ag CP1 inactive | B2AR FAP counter inactive
CCOc1ccccc1OCCCC(=O)Nc1nc2ccccc2[nH]1	none
COc1cc(CNCCc2ccc(S(N)(=O)=O)cc2)ccc1OCc1ccc(Cl)cc1	Beta2AR agonist 54.6 | Beta2AR ag CP1 inactive | B2AR FAP counter inactive
C[C@@H]1CN([C@@H](C)CO)C(=O)CCCn2nncc2CO[C@H]1CN(C)C(=O)Nc1ccc(-c2cccs2)cc1	none (no result: TLR4 MyD88 comp, Beta2AR agonist)
CCCN(C(=O)CSc1nnc(-c2ccc3c(c2)OCO3)o1)C1CCS(=O)(=O)C1 (configuration not stated)	none (no result: TLR4 MyD88 comp, Beta2AR agonist)
O=C1CC(C(=O)Nc2ccc(C(=O)N3CCOCC3)cc2)C2(CCCCC2)O1 (configuration not stated)	Beta2AR agonist 52 | Beta2AR ag CP1 inactive | B2AR FAP counter inactive
Fc1ccc(Sc2nc(-c3ccccc3)nnc2C(F)(F)F)cc1	Beta2AR agonist 44 | Beta2AR ag CP1 21 | B2AR FAP counter inactive
CC1=C(C(=O)N2CCOCC2)CC(CC(=O)NC2CCCCC2)C(=O)N1Cc1ccc(C(C)(C)C)cc1 (configuration not stated)	none (no result: TLR4 MyD88 comp, Beta2AR agonist)
COc1ccc(N(C(=O)c2cccc([N+](=O)[O-])c2)S(=O)(=O)c2ccc3c(c2)n(C)c(=O)n3C)cc1	Beta2AR agonist 54 | Beta2AR ag CP1 inactive | B2AR FAP counter inactive
Cc1ccccc1-c1nc(-c2ccc(NC(=O)c3cccs3)cc2)no1	none
CCOc1ccccc1OCCCC(=O)N1CCN(S(=O)(=O)c2ccc(C)cc2C)CC1	none (no result: TLR4 MyD88 comp)
CCOc1ccc(CNC(=O)C2CCN(S(=O)(=O)N3CCC(C)CC3)CC2)cc1OC	none (no result: TLR4 MyD88 comp, Beta2AR agonist)
C[C@@H]1CN([C@H](C)CO)C(=O)c2cc(Br)cnc2O[C@@H]1CN(C)C(=O)C1CCOCC1	none (no result: TLR4 MyD88 comp, Beta2AR agonist)
COc1ccccc1CNC1CCN(Cc2ccccc2)CC1	none (no result: TLR4 MyD88 comp)
O=C(NCCCN1CCN(CCCNC(=O)c2ccc(F)cc2)CC1)c1ccc(F)cc1	none | Beta2AR ag CP1 inactive | B2AR FAP counter inactive
CCOC(=O)N1CCN(C(=O)CCC(=O)c2ccc(OCC)cc2)CC1	none (no result: TLR4 MyD88 comp)
O=[N+]([O-])c1ccc2nc(CCCc3nc4ccc([N+](=O)[O-])cc4[nH]3)[nH]c2c1	Beta2AR agonist 54 | Beta2AR ag CP1 inactive | B2AR FAP counter inactive
COc1ccc(OC)c(S(=O)(=O)N2CCCC(C(=O)NCc3cccnc3)C2)c1 (configuration not stated)	Beta2AR agonist 71 (no result: TLR4 MyD88 comp) | Beta2AR ag CP1 inactive | B2AR FAP counter inactive
CS(=O)(=O)c1cc(C(=O)O)cc(NCc2ccccc2)c1Oc1ccccc1	none (no result: TLR4 MyD88 comp, Beta2AR agonist)
CC(NC(=O)c1ccco1)c1nc(-c2ccccc2)no1 (configuration not stated)	none (no result: TLR4 MyD88 comp)
OC[C@H]1O[C@H](c2nc(-c3nc(-c4cccc(-n5cccc5)c4)no3)cs2)C[C@@H]1O	none (no result: TLR4 MyD88 comp, TLR9-MyD88 inh, Beta2AR agonist)
Cc1ccc(-c2nnc(CSc3nnc(COc4ccccc4)n3-c3ccccc3)o2)cc1	none
NC(=O)CC(NC(=O)c1ccc(Br)cc1)c1ccc(N2CCN(c3ccccn3)CC2)c([N+](=O)[O-])c1 (configuration not stated)	Beta2AR agonist 98, Exocytosis inh 65 (no result: TLR4 MyD88 comp) | Beta2AR ag CP1 14 | B2AR FAP counter inactive
Cc1cccc(C)c1NC(=O)C(c1ccccc1)n1c(=O)c(-c2ccccc2)nc2ccccc21 (configuration not stated)	none (no result: TLR4 MyD88 comp, TLR9-MyD88 inh, Beta2AR agonist)
Cc1c(Br)c([N+](=O)[O-])nn1CCCC(=O)Nc1sc2c(c1C#N)CCC2	Beta2AR agonist 59 | Beta2AR ag CP1 inactive | B2AR FAP counter inactive
COc1ccc(N=C2NC(=O)/C(=C\c3ccco3)S2)cc1	none
